Data taken from PubChem BioAssay (EPA / NIEHS).
Calls of active or inactive are those of the source. Rule for the calls: active = hit-call score of the fitted dose curve at least 0.9, where 1 is the maximum; inconclusive = response in the unintended direction; inactive = score below 0.9.

What follows are compounds tested against human CYP2D6, CYP2D6 (gene 1565) (UniProt P10635) (assay: NVS_ADME_hCYP2D6: NovaScreen (NVS) CYP450-related Enzyme Activity (ADME) Assay for human CYP2D6 (AID 2283107)).
human CYP2D6, CYP2D6 (gene 1565), sequence (P10635 whole entry, looked up): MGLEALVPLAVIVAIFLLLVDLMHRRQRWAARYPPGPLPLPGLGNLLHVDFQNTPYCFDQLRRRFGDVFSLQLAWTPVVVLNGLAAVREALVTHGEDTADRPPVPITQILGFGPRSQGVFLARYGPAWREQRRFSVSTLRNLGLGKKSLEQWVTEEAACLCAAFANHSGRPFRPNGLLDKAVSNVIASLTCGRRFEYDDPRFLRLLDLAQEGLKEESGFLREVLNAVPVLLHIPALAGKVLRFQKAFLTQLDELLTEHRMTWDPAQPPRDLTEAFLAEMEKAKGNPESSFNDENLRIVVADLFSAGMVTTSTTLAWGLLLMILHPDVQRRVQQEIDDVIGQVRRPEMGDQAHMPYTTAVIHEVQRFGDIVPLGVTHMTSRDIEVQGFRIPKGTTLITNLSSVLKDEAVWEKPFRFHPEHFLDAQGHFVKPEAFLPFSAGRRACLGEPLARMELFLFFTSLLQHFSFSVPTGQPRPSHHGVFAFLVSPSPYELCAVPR
Experimental: NVS_ADME_hCYP2D6 is a biochemical, single-readout assay that uses extracted gene-proteins from insect cells in a cell-free assay. Measurements were taken 1 hour after chemical dosing in a 96-well plate.NVS_ADME_hCYP2D6 is one of one assay component(s) measured or calculated from the NVS_ADME_hCYP2D6 assay. It is designed to make measurements of enzyme activity, a form of enzyme reporter, as detected with fluorescence intensity signals by Fluorescence technology.Data from the assay component NVS_ADME_hCYP2D6 was analyzed into 1 assay endpoint. This assay endpoint, NVS_ADME_hCYP2D6, was analyzed in the positive analysis fitting direction relative to Acetonitrile as the negative control and baseline of activity. Using a type of enzyme reporter, loss-of-signal activity can be used to understand changes in the enzymatic activity as they relate to the gene CYP2D6. Furthermore, this assay endpoint can be referred to as a primary readout, because this assay has produced multiple assay endpoints where this one serves a enzymatic activity function. To generalize the intended target to other relatable targets, this assay endpoint is annotated to the cyp intended target family, where the subfamily is xenobiotic metabolism.
Binding assays used specific radioligands (tritiated, iodinated) with non-radioactive competitive displacement ligands in agonist or antagonist protocols (as indicated) and various reference compounds and inhibitors to titrate specific binding to receptors and transporters. Most enzyme assays (CYPs, kinases, phosphatases, proteases, HDACs) used recombinant protein and specific substrates (fluorescence mostly, some colorimetric and radioactive) and inhibitors, followed by a biochemical separation of substrate and product. All assays for the biochemical HTS were initially run in duplicate at a single concentration (10 uM for CYP450 assays and 25 uM for all others). […] Each assay was run with positive and negative controls, and concurrent controls on every plate. The follow-up (secondary) screen tested active chemical-pairs in concentration series, as well as a few additional assays not tested in the primary screen, some selected negative inactives, and several cases re-run in the concentration series for confirmatory purposes.
`CCCCC(C#N)(Cn1cncn1)c1ccc(Cl)cc1` (configuration not stated) was tested, and the outcome was “inactive”. `CCNP(=S)(OC)O/C(C)=C/C(=O)OC(C)C` (configuration not stated) was tested, and the AC50 was 7.62 µM (active). In the case of `CC1(C)C(C=C(Cl)Cl)C1C(=O)OC(C#N)c1cccc(Oc2ccccc2)c1` (configuration not stated), the AC50 is reported as 6.07 µM (active). In the case of `Cn1c(-c2ccccc2)cc(-c2ccccc2)[n+]1C`, the AC50 is reported as 5.06 µM (active). `COP(=S)(OC)SCn1nnc2ccccc2c1=O` was tested, and the AC50 was 4.19 µM (active). For `CS(=O)(=O)c1cc(C(F)(F)F)ccc1C(=O)c1cnoc1C1CC1`, the outcome was “inactive”. For `COP(=S)(OC)Oc1ccc([N+](=O)[O-])c(C)c1`, the AC50 was 4.59 µM (active). In the case of `COc1ccc(-c2ccccc2)cc1NNC(=O)OC(C)C`, the outcome is reported as “inactive”. `N#CN=C1SCCN1Cc1ccc(Cl)nc1` was tested, and the outcome was “inactive”. With `CCOC(=O)C(C)OC(=O)c1cc(Oc2ccc(C(F)(F)F)cc2Cl)ccc1[N+](=O)[O-]` (configuration not stated) the outcome was “inactive”. With `Cc1ccc(N=CN(C)C=Nc2ccc(C)cc2C)c(C)c1` the outcome was “inactive”. With `CSC(=O)c1c(C(F)F)nc(C(F)(F)F)c(C(=O)SC)c1CC(C)C` the AC50 was 6.58 µM (active).
